An excerpt weighted towards active compounds, which were near 2.5% of everything screened.
ANO1 block – blocks the mouse calcium-activated chloride channel TMEM16A | AID 588511 | 310,000 compounds, 1.2% hits | Q8BHY3 | HEK293 TMEM16A/YFP iodide influx fluorescence, ionomycin | normalized B-score (activity score, 25-100; higher = stronger inhibition) at 10 µM;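 active means ratio plate-corrected score three or more library SD toward inhibition, starting fluorescence score within five deviations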;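 further: score derived from kinetic fluorescence span divided by baseline fluorescence per well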
TMEM16A act – activates or potentiates the mouse TMEM16A chloride channel | HEK293 TMEM16A/YFP-H148Q/I152L, iodide quench fluorescence; active compounds read low | B-score at 10 µM | 340,000 compounds, 0.3% hits | AID 623877;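 active means fluorescence-ratio B-score plate-corrected deviation score at least 3 library SD below zero, with starting fluorescence score within 5 deviations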;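 further: channel opened by trigger with iodide after compound preincubation; score built on the fluorescence ratio of max minus min over baseline; more negative score means more quench and so TMEM16A activation or potentiation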
CHT inh – inhibitors of human choline transporter CHT; Q9GZV3; 310,000 compounds, 0.86% hits; B-score at 10 µM; AID 488975; CHT-expressing cells, membrane potential dye, choline response; active compounds read low;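 active means B-score over 3 SD under the library average, and starting fluorescence ratio not unusually high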;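 further: choline stimulus applied at its EC90 after an EC20 pre-addition; B-score computed on integrated fluorescence ratio after choline addition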
PKA-R1A activ – activators of PKA-R1A complex; PKA-R1A dissociation, Cy5-IP20 fluorescence polarization; scaled: DMSO 0%, 113 µM cGMP 100%; activation, % at 11.4 µM; 340,000 compounds, 0.083% hits; AID 504707;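 active means percent activation above the mean of all tested compounds plus 3 SD, cut at about 19% in these data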;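 further: higher means more PKAc released from R1A so a rise in polarization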
CHT allo act – allosteric activators of human choline transporter CHT; B-score at 10 µM; CHT-expressing cells, membrane potential dye, choline EC20; active compounds read high; LV-AA mutant CHT in HEK293 cells; Q9GZV3; 310,000 compounds, 0.49% hits;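 active means initial fluorescence not abnormally high and integrated response B-score, plate-corrected, over 3 SD above library mean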
PKA-R2B activ – activators of human PKA-R2B complex; PKA-R2B holoenzyme dissociation, Cy5-IP20 fluorescence polarization; R2B truncated from residue 108, S112A mutant; 0% DMSO only, 100% 113 µM cGMP; activation, % at 11.4 µM; 340,000 compounds, 0.079% hits; AID 504700;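 active means activation above a cutoff set at the mean over all compounds plus 3 SD, cut at about 18% in these data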;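 further: higher means more holoenzyme dissociation and a rise in polarization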
Target sequence (P31323 whole entry, looked up, other chains not shown, the tested form may be a part): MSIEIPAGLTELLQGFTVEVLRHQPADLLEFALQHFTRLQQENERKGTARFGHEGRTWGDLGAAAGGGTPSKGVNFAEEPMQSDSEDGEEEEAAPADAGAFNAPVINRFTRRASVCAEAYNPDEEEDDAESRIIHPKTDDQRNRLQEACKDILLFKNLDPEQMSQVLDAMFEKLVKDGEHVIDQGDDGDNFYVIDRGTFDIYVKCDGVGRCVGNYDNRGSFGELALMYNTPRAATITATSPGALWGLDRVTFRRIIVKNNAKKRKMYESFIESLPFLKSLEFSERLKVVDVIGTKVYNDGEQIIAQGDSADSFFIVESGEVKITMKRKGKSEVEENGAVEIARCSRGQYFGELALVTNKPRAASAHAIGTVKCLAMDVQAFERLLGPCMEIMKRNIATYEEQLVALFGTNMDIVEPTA
CHT activ conf – human CHT activation, confirmatory screen. CHT-expressing cells, membrane potential dye fluorescence (FDSS); % of choline EC20–EC90 response window; HEK293 expressing CHT LV-AA mutant; choline added at its EC20. AID 504833. activation, % at 10 µM. 2,500 compounds, 91% hits. shares compounds with CHT allo act;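 active means primary screen active, with duplicate mean activation above negative control mean plus 3 SD, cut at about 11% in these data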
HEK293 MP dye – counter-screen for CHT activators: effect in parental HEK293 cells; shares compounds with CHT allo act; membrane potential dye fluorescence (FDSS); measured after EC20 choline addition; ratio readout change at 10 µM, hits read low; 2,500 compounds, 62% hits;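 active means duplicate-averaged ratio beyond 3 SD from buffer wells, up or down, though filed actives are nearly all decreases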
Hits are given with their value; - = inactive; . = no result given.

SMILES	ANO1 block	TMEM16A act	CHT inh	PKA-R1A activ	CHT allo act	PKA-R2B activ	CHT activ conf	HEK293 MP dye
Cc1ccc(N(CC(=O)N/N=C/c2cc(C)n(-c3ccccc3)c2C)S(C)(=O)=O)c(C)c1	-	-	-	-	-	-	24	-
CN(C(=O)CCc1ccccc1)c1nnc(-c2ccncc2)s1	-	-	-	-	7.4	-	28	-30
c1ccc(COc2cccc(CNCc3cccnc3)c2)cc1	-	-	-	-	-	-	.	.
CCC(Sc1nc2cc(OC)c(OC)cc2c(=O)n1Cc1ccc(OC)cc1)C(=O)NCCOC (configuration not stated)	-	-	-	-	6.57	-	-	-
Cc1nc(NC2=NCN(CCCN3CCOCC3)CN2)nc2c(C)cccc12	-	-	-	-	-	-	47.9	-55.9
CCCn1c(=S)[nH]c2cc(C(=O)N(CCO)Cc3ccccc3)ccc2c1=O	-	-	-	-	-	-	.	.
N#CCC(=O)NNc1c([N+](=O)[O-])cc(C(F)(F)F)cc1[N+](=O)[O-]	-	-	-	.	-	.	27	-44
O=C(CSc1n[nH]c(=O)n1Cc1ccco1)Nc1ccccc1	-	-	-	.	-	.	.	.
O=C(NNC(=O)c1ccc(NC(=O)c2ccccc2)cc1)c1ccccc1	-	-	-	.	-	.	.	.
c1ccc2oc(-c3ccc(Nc4nc(N5CCCC5)nc(N5CCOCC5)n4)cc3)nc2c1	-	.	-	.	-	.	.	.
COc1ccc(C(=O)Cn2nc(CNc3ccc(Br)cc3)[n+]3c2CCCCC3)cc1	-	-	-	-	-	-	.	.
CC(Nc1nc(-c2cccc(Br)c2)cs1)c1nc2cc(Cl)c(N3CCCCC3)cc2n1CCOCCO (configuration not stated)	-	-	-	-	-	-	.	.
COc1ccc(OC)c(Nc2c3ccccc3nc3ccccc23)c1	-	-	-	-	-	-	.	.
CC(C)(C)n1nnnc1C(c1ccc(C(F)(F)F)cc1)N(Cc1ccc(F)cc1)Cc1ccco1 (configuration not stated)	-	-	-	-	11.5	-	30.9	-
CCSc1nnc(NC(=O)c2nc3nc(C)cc(C)n3n2)s1	-	-	-	-	6.3	-	48	-41
O=C(NC(CSSCC(NC(=O)c1ccccc1)C(=O)O)C(=O)O)c1ccccc1 (configuration not stated)	-	-	-	-	-	-	.	.
c1ccc2c(N3CCOCC3)nc(-c3ccncc3)nc2c1	-	-	-	-	7.1	-	83	-57
C#CCOCCOCCOCCNc1nc(N2CCN(C(=O)CCCCCCCCCCNC(=O)[C@H]([C@@H](C)CC)n3cc(CCCCCN)nn3)CC2)nc(N2CCN(C(=O)CCCCCCCCCCNC(=O)[C@H](CCCCN)n3cc(CCCC(=O)O)nn3)CC2)n1	-	-	-	-	-	-	.	.
COc1ccc(-c2nc(CN3CCC(C(=O)NC4CCN(Cc5ccccc5)CC4)CC3)c(C)o2)cc1OC	-	-	-	-	7.55	-	59.7	-50.7
CCOc1ccc2c(c1)sc(N)[n+]2Cc1cc(C)cc2cccnc12	-	-	-	-	11	-	52	-34
CCCCN(C)C(=O)Cc1c(OC)ccc2cc(Br)ccc12	-	-	-	-	6.7	-	-	-
COc1ccccc1OCC(=O)Nc1cc(C)ccc1NC(=O)c1ccco1	-	-	-	-	-	-	.	.
CCC1CCCCN1CCCNC(=O)C1CCN(Cc2nc(-c3ccc(Cl)cc3)oc2C)CC1 (configuration not stated)	-	-	-	-	-	-	36.1	-29.6
Cc1cc(C)c2c(CN3CCOCC3)cc(=O)oc2c1	-	-	-	-	-	-	.	.
COc1cc(C(C2C(=O)CC(C)(C)CC2=O)C2C(=O)CC(C)(C)CC2=O)cc(OC)c1OC	-	-	-	-	-	-	.	.
SMILES	ANO1 block	TMEM16A act	CHT inh	PKA-R1A activ	CHT allo act	PKA-R2B activ	CHT activ conf	HEK293 MP dye
COc1cc(OC)cc(C(=O)NC2CCCN(Cc3ccc(Cl)cc3)C2)c1 (configuration not stated)	-	-	-	-	-	-	.	.
O=C(Cn1c2ccccc2c2nc3n(c(=O)c21)CCCS3)Nc1ccccc1	-	-	-	-	-	-	.	.
CCOc1ccccc1N1CCN(C2=C(NS(=O)(=O)c3cccs3)C(=O)c3ccccc3C2=O)CC1	-	-	-	-	-	-	.	.
COc1cc(NCCCC(C)N)c2ncccc2c1 (configuration not stated)	.	-	.	-	.	-	.	.
COc1ccc(NS(=O)(=O)c2cccc(NC(=O)c3cnccn3)c2)cc1Br	-	-	-	.	-	.	.	.
CC(Sc1nc2c(c(=O)[nH]1)CCCC2)C(=O)Nc1ccccc1C#N (configuration not stated)	-	-	-	-	-	-	.	.
O=C1N(Cc2cccc(Cl)c2)C[C@@H]2C[C@@H](c3cccn3-c3ccccn3)N3CCC[C@@]123	-	-	-	-	7.1	-	53	-
COc1ccc(NC(=O)c2cc(-c3ccccc3OC)on2)cc1	-	-	-	-	-	-	.	.
CC(=O)Nc1c(C(=O)O)ccc(C)c1OCc1ccccc1	.	-	.	-	.	-	.	.
Cc1cc(-c2ccccc2)nc2[n+]1CCN2C	-	-	-	-	7.5	-	61	-59
CC(=O)N(CCC(c1ccco1)C(C)C)Cc1ccc(Cl)cc1 (configuration not stated)	-	-	-	.	7.4	.	26	-
CCOC(=O)c1cc(-c2ccncc2)nc2c1c(C)nn2C	-	-	-	-	-	-	.	.
COc1ccc(CN(C)C(=O)c2cc(S(=O)(=O)N3CCOCC3)ccc2N2CCCC2)cc1	-	-	-	-	-	-	.	.
Cc1cc(C)c(C#N)c(SCc2cn3c(C)cccc3n2)n1	-	-	-	-	-	-	56	-42
Cc1ccn2c(Nc3ccc4c(c3)OCO4)c(-c3ccccn3)nc2c1	-	-	-	-	6.3	-	50.8	-
Cc1ccc([C@@H]2CC=C(C(=O)O)[C@H](c3ccc(F)cc3)N2S(=O)(=O)c2ccc(C)cc2)cc1	-	-	-	-	-	-	.	.
CCCN(CCC)C1=CC(=[N+]2CCCC2)CC(C)(C)C1	-	-	-	-	12	-	35	-
CC1=NN(c2nc3ccccc3[nH]2)C(=O)/C1=C/N(C)C	-	-	-	-	-	-	46.2	-32.9
Fc1ccc(C(c2nnnn2C2CCCC2)N(Cc2ccco2)CC2CCCO2)cc1 (configuration not stated)	-	-	-	-	8.63	-	45.5	-
